Laboratory results reported in PubChem BioAssay AID588726 (The Scripps Research Institute Molecular Screening Center, 2011).
In all, about 360,000 compounds went through this assay and about 8,200 (2.3%) were called active. Only a selection was taken, and actives are over-represented in it overall. Values without a mark were called inactive. No stated cut-off is given here; in the data, active means inhibition above about 27%; inactive means the rest.

Target: Fructose-bisphosphate aldolase (Mycobacterium tuberculosis (strain ATCC 25618 / H37Rv)) (UniProt P9WQA3)
Test: Mtb FBA enzyme inhibitors, primary screen, biochemical, fluorescence, strain H37Rv (AID 588726);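 further: 0% = vehicle and 100% = reference inhibitor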
Conditions: purified M. tuberculosis FBA, fluorescence read-out, at 1 µM, hits give high values

Sequence of Fructose-bisphosphate aldolase (Mycobacterium tuberculosis (strain ATCC 25618 / H37Rv)) (P9WQA3 whole entry, looked up): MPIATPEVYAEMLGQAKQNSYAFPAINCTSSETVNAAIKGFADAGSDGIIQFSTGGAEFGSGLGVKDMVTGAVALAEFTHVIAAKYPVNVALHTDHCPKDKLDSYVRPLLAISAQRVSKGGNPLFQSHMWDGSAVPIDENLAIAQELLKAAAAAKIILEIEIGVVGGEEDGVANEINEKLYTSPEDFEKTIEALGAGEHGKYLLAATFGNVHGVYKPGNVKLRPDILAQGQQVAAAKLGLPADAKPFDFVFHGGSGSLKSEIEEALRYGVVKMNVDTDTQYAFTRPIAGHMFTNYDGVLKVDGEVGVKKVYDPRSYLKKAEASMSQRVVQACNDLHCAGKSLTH

| SMILES | inhibition |
| --- | --- |
| COc1ccc(Cc2nnnn2CC(=O)O)cc1 | 0.07% |
| Cn1ncc(N2CCN(S(=O)(=O)c3ccc(Br)cc3)CC2)c(Cl)c1=O | -2.21% |
| CC(C)(C)CN1CCNC(=O)C1CC(=O)NC1Cc2ccccc2C1 (centres undefined) | 1.64% |
| O=C(COC(=O)c1ccc(S(=O)(=O)N2CCCCCC2)cc1)Nc1ccccc1C(F)(F)F | 4.5% |
| COc1ccc(-c2csc3ncnc(Oc4ccc5c(C)cc(=O)oc5c4)c23)cc1 | 2.35% |
| O=c1onc(-c2cccs2)n1Cc1ccccc1 | 1.37% |
| Cc1ccc(NC(=O)C2(N3CCC3=O)CCCCC2)cc1 | -1.03% |
| CN1C(=O)c2ccc(NC(=O)c3c(F)c(F)c(F)c(F)c3F)cc2C1=O | 37.5% (active) |
| CN(C)c1ccc(/C=N/NC(=O)c2ccc(Cn3cc(Br)cn3)o2)cc1 | 0.83% |
| COc1ccc(C2CC(=O)NC(=O)C2)cc1 | 0.31% |
| C=CCn1c(C(C)NC(=O)CC)nc2ccccc21 (centres undefined) | 3.68% |
| Cc1c(C)n2c(SCC(=O)N3CCCC3)nnc2[nH]c1=O | -0.46% |
| COc1ccc(OC)c(NC(=O)Cn2c(=O)oc3ccccc32)c1 | -2.86% |
| O=C(N/N=C\c1ccc(-c2ccc(Cl)c(Cl)c2)o1)C(=O)N1CCCC1 | 1.03% |
| Cc1cc(C)c2c(n1)nn1c(-n3ccnc3)cc(C)nc21 | 27.6% (active) |
| Nc1nc2n(n1)C(c1ccco1)CC(c1ccc(Cl)c(Cl)c1)N2 (centres undefined) | 30.1% (active) |
| COC(=O)c1c(-c2cccs2)csc1NC(=O)CSc1ncnc2sc(C)c(C)c12 | 1.16% |
| Cc1nc2nc(COc3ccccc3)[nH]n2c(=O)c1Cc1ccccc1 | 1.84% |
| COc1ccc(NC(=O)N2CCC(Cc3ccccc3)CC2)cc1 | 53.4% (active) |
| CCc1cccc2c(=O)c(C(=O)NCCCOC)c[nH]c12 | 1.41% |
| COc1ccc(-n2nc(C(=O)NCC(=O)Nc3cccc(C)n3)c3ccccc3c2=O)cc1 | -0.39% |
| CCOC(=O)CCCCCC(=O)Nc1ccc2c(c1)CC(=O)N([C@@H](C)CO)C[C@H](C)[C@@H](CN(C)Cc1ccccc1)O2 | 1.41% |
| COC(=O)c1cccnc1NC(=S)NC(C)C | -6.99% |
| COc1ccc(C(=O)NCCSc2ccccc2C)cc1 | 0.09% |
| Cc1ccc(NC(=O)CN(C)C(=O)COC(=O)C(C)(C)Oc2ccc(Cl)cc2)cc1 | 2.5% |
| OCC[C@H]1C[C@@H](O)[C@H](O)[C@]2(OCCCc3ccccc32)O1 | 2.25% |
| COc1ccc(C(=O)CN2C(=O)NC3(CCc4ccccc43)C2=O)c(OC)c1 (centres undefined) | 1.92% |

| SMILES | inhibition |
| --- | --- |
| CC(C)N1C(=S)SC(C)(C)C1n1oc(=O)n(-c2ccc(Cl)c(Cl)c2)c1=O (centres undefined) | 1.39% |
| Cc1ccc(/C([O-])=C(/C(=S)NCc2ccco2)[n+]2ccccc2)cc1[N+](=O)[O-] | 1.54% |
| Cc1nc(N=C(N)N)nc2c(C)cccc12 | 8% |
| O=C(NCCN1CCOCC1)c1cc(-c2cccs2)nc2ccccc12 | 67.9% (active) |
| COc1ccc(Cl)cc1NC(=O)c1cccc(N2C(=O)C3CC=CCC3C2=O)c1 (centres undefined) | -2.03% |
| Cn1cnnc1Sc1ccc(CN2CCN(C3CCCC3)C(CCO)C2)o1 (centres undefined) | -0.65% |
| Cn1c(CCc2ccccc2)nnc1SCC(N)=O | -0.79% |
| COc1ccc(S(=O)(=O)N2CCC(C(=O)NCCC(=O)NCCc3cccc(F)c3)CC2)cc1 | 3.06% |
| COC(=O)CCNC(=O)c1ccc2[nH]c(C)c(C)c2c1 | 4.35% |
| CCCC1OC23CCCCC2C(C#N)(C#N)C1(C#N)C(=N)O3 (centres undefined) | 48.2% (active) |
| CC(C)[C@@H](C(=O)O)N(Cc1cccc(CN([C@H](C(=O)O)C(C)C)S(C)(=O)=O)c1)S(C)(=O)=O | 5.75% |
| CC1CCN(C(=O)Cn2cc(C(=O)c3ccco3)c3ccccc32)CC1 | -0.4% |
| COc1ccc(C=C(C#N)C#N)c(CSc2ccccn2)c1 | 1.22% |
| Cc1ccc(-c2cn3cc(C)ccc3n2)cc1 | 56% (active) |
| CC1(C)CN(c2ccc(-c3ccnc4ncnn34)cc2)C1=O | 809% [above what the read-out allows, likely interference] (active) |
| O=C(O)CSc1nccn1-c1cccc(Cl)c1 | 3.31% |
| Cc1ccccc1C(=O)NCCN=C1NS(=O)(=O)c2ccccc21 | 0.52% |
| CC(CN1CCOCC1)c1ccccc1 (centres undefined) | -0.87% |
| CS(=O)(=O)N(CC(=O)N1CCCC1)Cc1ccccc1 | 1.15% |
| CC1(C(=O)NCc2ccco2)Cc2c(-c3ccc4c(c3)OCO4)ccnc2O1 (centres undefined) | 46.9% (active) |
| Cc1ccccc1C1CC(c2cccs2)=NN1S(C)(=O)=O (centres undefined) | -0.14% |
| O=C(CCCCCn1c(=S)[nH]c2ccsc2c1=O)NC1CCCCC1 | 3.56% |
| Cn1c(-c2ccco2)nc2cc3ccccc3cc21 | 81.7% (active) |
| COc1ccc(CNC(=O)c2c[nH]c3c(OC)cc(OC)cc3c2=O)cc1 | 34.8% (active) |
| COc1ccc(-c2nc3ccccc3n2CCC(C)C)cc1OC | 5.55% |
| CC(=O)Oc1ccc(C(C)=O)c2c1OCCO2 | 5.05% |
| COC(=O)c1ccc(CN2CCC(CO)(Cc3ccc(OC)cc3)CC2)cc1 | 8.41% |

| SMILES | inhibition |
| --- | --- |
| CCOC(=O)NN1C(=O)c2ccccc2NC1c1cccc(O)c1 (centres undefined) | 31.7% (active) |
| O=C(Nc1nnc(C2CC2)s1)c1ccccn1 | 2.11% |
| N#CCSc1nn(-c2ccc(F)cc2)c(=S)s1 | 2.99% |
| COCCNC(=O)c1ccc2nc(Cc3ccc(OC)c(OC)c3)oc2c1 | 2.67% |
| O=C(NC1CC1)C(Cc1ccccc1)NS(=O)(=O)c1ccccc1F (centres undefined) | 2.61% |
| O=C(OCc1cn([C@@H]2C[C@H](c3ccc(Cl)cc3)N(Cc3cccs3)C[C@H]2O)nn1)c1ccccc1 | 0.72% |
| CC(C)n1ncc2c(C(=O)NCc3ccccc3CN(C)C)cc(C3CC3)nc21 | 29.8% (active) |
| Cc1cc(C(=O)NC2CCN(Cc3ccccc3)CC2)n[nH]1 | 0.08% |
| COc1cc(OC)cc(-c2c(-c3cccs3)c3cc(-c4ccc(OC)nc4)ccc3n2C)c1 | 1.28% |
| Cc1nc2cccnc2nc1C | -0.64% |
| O=C(CC1SC(N2CCCC2)=NC1=O)Nc1ccc(C(=O)NCCc2ccc(F)cc2)cc1 (centres undefined) | -0.1% |
| O=C(Cn1nnc(-c2ccc3c(c2)OCO3)n1)NCc1ccco1 | 1.83% |
| CCCS(=O)(=O)N1CCN(C(=O)c2cccs2)CC1 | 3.16% |
| Cc1cc(C(=O)N2CCC(C(=O)O)CC2)c(C(F)(F)F)o1 | -0.52% |
| CCc1cccc2c(C=C(C#N)C#N)cn(CC(=O)N3CCCCC3)c12 | -1.66% |
| Cc1ccc(NC(=O)Cc2nc(COC(=O)C(C)NS(=O)(=O)c3ccc(C)cc3)cs2)cc1 (centres undefined) | 3.71% |
| Cc1ccc(C2CCN(C(=S)Nc3cccc(Cl)c3)C2)cc1 (centres undefined) | -1.23% |
| CCOc1cc(/C=N/NC(=O)c2ccc(CSc3nncn3C)cc2)ccc1OCC(=O)N1CCOCC1 | -1.98% |
| O=S(=O)(/C=C/c1ccccc1)NCCc1ccccn1 | 1.96% |
| O=C(OCC(=O)N1CCCC1=O)c1cc(S(=O)(=O)N2CCOCC2)ccc1Cl | -0.38% |
| CN1CCn2cnc(C(=O)NCC(=O)OC(C)(C)C)c2C1=O | -1.37% |
| O=C(CNC(=O)OCc1ccccc1)NC1CCCCNC1=O (centres undefined) | 0.55% |
| Cc1ccc(Cn2c(C)nc3c(c2=O)c2nc4ccccc4nc2n3Cc2ccco2)cc1 | 47.6% (active) |
| Cc1c(CCC(=O)O)c(=O)oc2c(C)c(OCc3ccccc3Cl)ccc12 | 5.47% |
| COc1ccc2cc(C(=O)C3CCCN(C(=O)c4sc(C)nc4C)C3)ccc2c1 (centres undefined) | 162% (active) |
